Most compounds without a hit are left out; they make up all but 9.9% or so of the library.
IL1B secr inh = qHTS for Inhibitors of Inflammasome Signaling: IL-1-beta AlphaLISA Primary Screen. THP-1 LPS/ATP IL-1B secretion, AlphaLISA, 16 h; active compounds read low. activity change, % at 57.5 µM. 360,000 tested, 4.7% active; in the data active means activity change below about -50%; inconclusive means mostly about -30% to -49%; further: on the % scale 0 is the no-effect control and ±100 the full control effect
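Secreted IL-1B measured by AlphaLISA bead assay after 16 h compound exposure of THP-1 cells; compounds (final up to 57.5 uM) added 1 h before LPS (250 ng/mL) and ATP (1.25 mM) stimulation; lower signal means less secretion.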
SW480 rerep = A quantitative high throughput screen for small molecules that induce DNA re-replication in SW480 colon adenocarcinoma cells | SW480 DNA re-replication, Hoechst DNA content imaging, 48 h | Potency, µM (doses to about 46.1 µM), without a hit: top-dose re-replication activation, actives largely listed as activators | 340,000 tested, 1.8% active | AID 624297, 2012; further: potency means the concentration at half of the fitted maximal effect; % of control where 0% means no effect; nearly all actives have a fitted effect of over 55% in size
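250 cells/well; 23 nL cpd via pin tool; 48 hr, 37 C, 5% CO2; Hoechst 40 min; imager read of total nuclear intensity, ex 405/em 500-530 nm.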
KB-3-1 tox = qHTS assay for MDR1-selective chemotherapeutics: Primary screen using the parental adenocarcinoma cell KB-3-1. Potency, µM (titrated, usually from 46.1 µM), most hits filed as cytotoxic. 400,000 tested, 1.4% active. AID 1347075, 2019. KB-3-1 viability, CellTiter-Glo ATP luminescence, 72 h; further: potency means the concentration at half of the fitted maximal effect; on the % scale 0 is the no-effect control and ±100 the full control effect; nearly all actives have a fitted effect of over 60% in size
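Cells are dispensed, compounds pinned in, plates held at 37 °C for 72 h, then CellTiter-Glo is added and luminescence read after 10 minutes. Cell line: parental KB-3-1 in phenol-red-free DMEM, 10% FBS.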
KB-V1 cytotox = qHTS assay for MDR1-selective chemotherapeutics: Primary screen using the drug-selected MDR subline cells KB-V1; AID 1347076, 2019; Potency, µM (doses to about 46.1 µM), most hits filed as cytotoxic; KB-V1 MDR cells viability, CellTiter-Glo, 72 h; 400,000 tested, 3.4% active; further: potency means the concentration at half of the fitted maximal effect; on the % scale 0 is the no-effect control and ±100 the full control effect; nearly all actives have a fitted effect of over 60% in size
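Cells of the MDR subline KB-V1 are plated, dosed with compound at multiple concentrations, and incubated 72 h at 37 degrees C; CellTiter-Glo is then added and luminescence read after 10 min.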
MCF10A rereplic = A quantitative high throughput screen for small molecules that induce DNA re-replication in MCF 10a normal breast cells; MCF 10A DNA re-replication, Hoechst nuclear intensity, 48 h; Potency, µM (top dose mostly 46.1 µM), inactives show top-dose activity, positive = re-replication, actives largely listed as activators; 350,000 tested, 2.9% active; AID 624296, 2012; further: potency means the concentration at half of the fitted maximal effect; % of control where 0% means no effect; nearly all actives have a fitted effect of over 50% in size
* = called active by the depositor; i = inactive; u = inconclusive; x = no result given. Unless noted, the call rests on the fitted dose curve; in most records, active means well fitted curve in the direction sought with a large enough effect; inconclusive means small, poorly fitted or top-dose-only effect, or another doubt; inactive means no such curve, though single readings can be large; an effect the other way counts as inactive or inconclusive.

SMILES | IL1B secr inh | SW480 rerep | KB-3-1 tox | KB-V1 cytotox | MCF10A rereplic
CCNC(=S)N1N=C2c3ccccc3CCC2C1c1ccc(F)cc1 (centres undefined) | 14 | 29% | u | 21µM* | 6.5µM*
Cc1ccc(Cn2nc(C)c(NC(=O)c3cc(-c4ccco4)on3)c2C)cc1 | 8 | 2% | u | i | u
CCC(=O)Nc1cccc(C(=O)/C=C/c2cccs2)c1 | -95* | u | i | i | 24%
Cc1ccnc(NC(=S)N2CCN(c3ccc(Cl)cc3)CC2)c1 | x | x | i | i | x
C#CC[N+](CC)(CC)CC#Cc1ccccc1 | 23 | -6% | i | i | 2%
O=S(=O)(c1cccc(Cn2nnc(-c3ccccc3)n2)c1)N1CCOCC1 | 15 | -9% | i | i | 6%
Cc1sc2ncn(CC(=O)NCc3ccco3)c(=O)c2c1-c1ccccc1 | 26 | 1% | i | i | 5%
C[C@@H]1CN([C@H](C)CO)C(=O)c2cc(NS(=O)(=O)c3ccc(F)cc3)ccc2O[C@@H]1CN(C)Cc1ccc(Cl)c(Cl)c1 | -72* | 6% | i | i | 52%
COc1cc(N2C(=O)C=CC2=O)c(OC)cc1Cl | u | u | u | u | 5.8µM*
Fc1ccc2c(c1)C(c1ccc(N3CCOCC3)cc1)=NNC(c1cccs1)=N2 | -51* | 0% | u | 10µM* | 24%
Cc1ccc(NC(=O)c2ccc(C)c(S(=O)(=O)N3CCCCCC3)c2)cc1 | x | x | u | 21µM* | x
COc1ccc(Cl)cc1NS(=O)(=O)c1cccc(C(=O)NCC(c2ccco2)N2CCCC2)c1 (centres undefined) | -19 | 7% | i | u | 26%
Cc1ccc(NC(=O)C2CCC(CNS(=O)(=O)c3csc(C(N)=O)c3)CC2)cc1Cl (centres undefined) | x | x | i | i | x
COc1ccc(NC(=O)CCCn2c(=O)c3sccc3n(Cc3ccccc3C)c2=O)cc1 | 2 | -4% | i | 9.2µM* | -1%
CC(=O)Nc1ccc2nc(C3CC3)n(Cc3ccc(Cl)cc3)c(=O)c2c1 | 0 | -73% | i | i | u
O=C(CCCCn1c(=O)c2ccccc2n(Cc2ccc(F)cc2Cl)c1=O)NCCc1ccc(Cl)cc1 | x | x | i | i | x
CNC(=O)c1ccc(Nc2nc(-c3ccccc3)nc3ccccc23)cc1 | -90* | -2% | i | u | u
CCCCOc1ccc(C(=O)NCC(=O)N2CC(C)CC(C)C2)cc1 (centres undefined) | -5 | -20% | u | u | -2%
Cc1ccc(NC(=O)C2CCN(C(=O)c3ccco3)CC2)cc1C | -17 | -18% | i | i | -3%
O=C(Nc1cccc(Cl)c1)Nc1ccc(Br)cc1F | -59* | u | 16µM* | 21µM* | u
CCC(C)(C)NC(=O)C(c1ccc(C)cc1)N(Cc1cccs1)C(=O)c1ccc2c(c1)OCCO2 (centres undefined) | -16 | -1% | i | 18µM* | -3%
Cc1cccc(N=CC=C2OC(C)(C)C(C)(C)O2)c1 | -8 | 21µM* | i | i | u
C/C(CC(=O)Nc1ccccn1)=N\NC(=O)c1ccccc1O | 145 | 1.3µM* | u | i | 14%
Clc1ccc2nc(-c3ccc(Br)o3)c(Nc3ccc4c(c3)OCCO4)n2c1 | x | x | i | u | x
COc1ccccc1-c1sc2ccccc2c1-c1ccc2c(c1)OCO2 | 0 | 12% | i | i | u
SMILES | IL1B secr inh | SW480 rerep | KB-3-1 tox | KB-V1 cytotox | MCF10A rereplic
COc1ccc(C(C)=O)cc1CSc1ccc(S(=O)(=O)N2CCOCC2)cn1 | -15 | -15% | i | i | 12%
CCc1ccc(NC(=O)CC2C(=O)NCCN2C(=O)c2ccc(F)cc2)cc1 (centres undefined) | i | u | i | i | u
O=C(CCl)N=c1sccn1Cc1ccc(Cl)cc1Cl | -97* | u | u | 18µM* | u
C/C(=N\Nc1nc2ccccc2[nH]1)c1cc2ccccc2o1 | -95* | -1% | u | u | u
O=C(Nc1cccnc1)c1ccccc1NS(=O)(=O)c1ccc(F)cc1 | 19 | -5% | u | 21µM* | 8%
O=C(O)/C=C/C(=O)N1N=C(c2ccco2)CC1c1ccco1 (centres undefined) | -2 | -16% | i | i | -6%
CCC(=O)N(C)C[C@@H]1Oc2ncc(Br)cc2C(=O)N([C@@H](C)CO)C[C@H]1C | 4 | x | i | i | x
CC(C)COc1ccccc1C1CC(=O)Nc2cc3c(cc21)OCO3 (centres undefined) | x | x | 6.5µM* | u | x
FC(F)(F)c1cnc(Sc2nc3nccc(-c4ccc(Cl)cc4)n3n2)c(Cl)c1 | u | 16µM* | i | i | 3.3µM*
Cc1ccc(C(=O)Nc2cccc(O)c2)cc1S(=O)(=O)N1CCCCCC1 | -57* | u | u | i | u
Oc1ccc(Cl)cc1-c1cc(-c2ccco2)[nH]n1 | 47 | u | i | u | u
NC(CO)(CO)COCc1ccccc1 | 10 | -12% | i | u | 8%
COc1cc(C#N)c(N=C(SCC#N)N2CCOCC2)cc1OC | 27 | -19% | i | i | -3%
CN1CCN(S(=O)(=O)c2ccc(Sc3nnnn3-c3ccccc3)c([N+](=O)[O-])c2)CC1 | -74* | 16µM* | u | u | 6.5µM*
COc1cccc(CNC(=O)C2CCN(Cc3cc4ccccc4n3Cc3ccc(C)cc3)CC2)c1 | x | x | i | i | x
O=C(/C=C/c1ccc(S(=O)(=O)N2CCOCC2)cc1)NCc1ccc(Cl)cc1 | -62* | 9% | i | i | 3%
CCCCC(=O)N(C)c1c(C)nc2ccc(C(=O)N(C)CCN(C)C)cn12 | 18 | x | i | i | x
Cc1ccc(N2C(=O)CSC23C(=O)N(Cc2ccccc2F)c2ccccc23)cc1F (centres undefined) | x | x | u | 10µM* | x
CCOc1ccc(S(=O)(=O)N2CCN(C(=O)c3cc(C4CC4)nn3-c3ccccc3)CC2)cc1 | -25 | 18% | i | u | 13%
CCn1c2ccccc2c2cc(NC(=O)CSc3nnc(-c4ccc(OC)c(OC)c4)n3N)ccc21 | 25 | -18% | i | i | 0%
CCOc1cc(CN2CCN(c3cccc(C(F)(F)F)c3)CC2)ccc1O | -15 | 13% | i | 16µM* | 6%
Cc1ncc(CO)c(/C=N/NC(=O)c2cc3c(s2)CCCC3)c1O | 90 | -8% | u | u | u
CC(C)C(=O)NCCc1nc2ccccc2n1CCc1ccccc1 | -63* | -3% | i | i | 2%

From PubChem
